The source made the active and inactive calls. Calls follow the shape of the dose curve; as a rule, active = well fitted curve in the direction sought with a large enough effect; inactive = no such curve, though single readings can be large or run the other way.
biological target: Pyruvate kinase PKLR (Homo sapiens) (UniProt P30613); test: qHTS for Activators of Human Muscle Isoform 2 Pyruvate Kinase (PK): Extended Characterization using Reticulocyte PK; settings: purified hPK-R, Kinase-Glo ATP luminescence, 1 h; series mostly up to 57.5 µM
Sequence (P30613 whole entry, looked up, canonical isoform): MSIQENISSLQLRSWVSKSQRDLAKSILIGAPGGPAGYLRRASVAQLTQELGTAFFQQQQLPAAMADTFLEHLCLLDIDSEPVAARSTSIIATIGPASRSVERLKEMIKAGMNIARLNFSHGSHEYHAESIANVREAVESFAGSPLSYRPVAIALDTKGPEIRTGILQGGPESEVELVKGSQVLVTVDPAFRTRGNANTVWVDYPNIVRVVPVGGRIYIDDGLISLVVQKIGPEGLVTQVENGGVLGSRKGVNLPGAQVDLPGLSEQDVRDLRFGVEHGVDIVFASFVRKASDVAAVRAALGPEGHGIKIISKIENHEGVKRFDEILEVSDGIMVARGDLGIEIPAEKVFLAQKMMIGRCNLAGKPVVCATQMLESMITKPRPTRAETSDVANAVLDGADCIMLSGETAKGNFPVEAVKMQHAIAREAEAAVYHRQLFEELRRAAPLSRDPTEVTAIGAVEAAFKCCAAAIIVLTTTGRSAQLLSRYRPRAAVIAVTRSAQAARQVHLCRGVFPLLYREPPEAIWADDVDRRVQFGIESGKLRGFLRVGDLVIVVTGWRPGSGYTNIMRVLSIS
Excerpt: Human pyruvate kinase reticulocyte (hPK-R) enzyme was supplied as a highly purified (>95% pure) preparation from Structural Genomics Consortium in Toronto (Ontario, Canada) and assayed for its ability to generate ATP from ADP using phosphoenolpyruvate (PEP) as a substrate. ATP generation was detected in a coupled reaction by luciferase-mediated luminescence, an ATP-dependent process. Pyruvate kinase substrates, PEP and ADP, were present in the assay at Km and approximately 10-fold below Km respectively. The enzyme was assayed at an intermediate level of activity to screen for both inhibitors and activators. NIH Chemical Genomics Center [NCGC] NIH Molecular Libraries Probe Centers Network [MLPCN] MLPCN Grant: MH085679 Assay Submitter (PI): Matthew G. Vander Heiden, Harvard Medical School
Three uL of substrate mix (at r.t.) in assay buffer (50 mM Imidazole pH7.2, 50 mM KCl, 7 mM MgCl2, 0.01% Tween 20, 0.05% BSA) was dispensed into white solid bottom 1,536 well microtiter plates so that the final concentrations of substrates in the assay were 0.1 mM ADP and 0.5 mM PEP. 23 nL of compound were delivered by a pin tool and 1 uL of enzyme mix (final concentration of 0.1 nM) in assay buffer (4 degree Celsius) was added. Plates were incubated at room temperature for 1 hour. Two uL of detection mix (Kinase-Glo, Promega; at 4 degree Celsius protected from light) was added and luminescence read by a ViewLux (Perkin Elmer) at 1 second exposure/plate. Data were normalized to the uninhibited (row 31). Additionally, a no enzyme and 5-fold enzyme control was dispensed in row 32, split equally between the two conditions.

| Structure (SMILES) | outcome |
| --- | --- |
| COc1cccc(Cn2ncc3c4sc(S(C)=O)cc4n(C)c3c2=O)c1 (stereo not given) | inactive |
| Cc1cc2c(s1)c1cnn(Cc3cc(F)c(F)cc3F)c(=O)c1n2C | inactive |
| Cc1cc2c(s1)c1cnn(Cc3c(Cl)ccc(C)c3F)c(=O)c1n2C | inactive |
| Cc1cc2c(s1)c1cnn(Cc3cc(F)ccc3F)c(=O)c1n2C | inactive |
| Cc1cc2c(s1)c1cnn(Cc3ccc(F)cc3F)c(=O)c1n2C | inactive |

From PubChem BioAssay AID602381 (National Center for Advancing Translational Sciences (NCATS), 2012)
